# Results taken from the supplement of paper PMC10127200.
# Counter-ions that a name gives are not always drawn.
# Experiments:
# Assay in all cases: Euclidean distance of Cell Painting phenotypic profile (signed KS, 77 features) to DMSO centroid (dimensionless distance); 5 or 10 uM (library dependent); higher = stronger phenotypic change vs DMSO (phenoactivity)
# Conditions in all cases: 48 h
# 786-O = system: 786-O
# Outline: (§1)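 Library compounds were applied at 10 or 5 uM, depending on the library, with 0.1% DMSO final, for 48 h to five cancer lines and a healthy fibroblast line. After staining, cells were imaged confocally at 20X across 9 fields per well, and Harmony extracted 77 features, each scored as a signed Kolmogorov-Smirnov statistic against vehicle wells on the same plate. Phenoactivity is the Euclidean distance between each profile and the median vehicle profile, with profiles first plate-position corrected, correlation-weighted and averaged over replicates at the top dose.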
# A549 = system: A549
# Outline: as §1
# DU145 = system: DU145
# Outline: as §1
# FB = system: FB
# Outline: as §1
# HEPG2 = system: HEPG2
# Outline: as §1
# OVCAR4 = system: OVCAR4
# Outline: as §1
SMILES,Euclidean distance (786-O),Euclidean distance (A549),Euclidean distance (DU145),Euclidean distance (FB),Euclidean distance (HEPG2),Euclidean distance (OVCAR4)
O=C(O[C@H]1CN2CCC1CC2)N1CCc2ccccc2[C@@H]1c1ccccc1 [Solifenacin succinate],1.31,1.56,1.17,2.68,2.17,1.98
Cc1[nH]c(/C=C2\C(=O)Nc3ccccc32)c(C)c1CCC(=O)O [TSU-68 (SU6668. Orantinib)],0.704,0.699,0.85,0.825,0.787,0.814
Cc1[nH]c(/C=C2\C(=O)Nc3ccc(S(=O)(=O)N(C)c4cccc(Cl)c4)cc32)c(C)c1C(=O)N1CCN(C)CC1,2.57,3.08,2.03,2.51,1.47,3.13
C#C[C@]1(O)CC[C@H]2[C@@H]3CCC4=CC(=O)CC[C@@H]4[C@H]3C(=C)C[C@@]21CC [Etonogestrel],0.851,0.713,0.98,1.21,0.628,1.03
O=C(c1ccc(F)cc1)N1CCC[C@H](c2nc(-c3ccc(F)cc3)no2)C1,1.35,0.726,0.856,1.17,0.656,0.832
Clc1ccc(C(Cn2ccnc2)OCc2ccc(Sc3ccccc3)cc2)c(Cl)c1 (stereo unspecified) [Fenticonazole Nitrate],1.13,0.887,1.51,1.21,2.16,1.35
CC(C)NCC(O)COc1cccc2[nH]c3ccccc3c12 (stereo unspecified) [Carazolol],1.27,0.789,1.12,0.974,1.07,1.31
CCN(CC)CCCC(C)Nc1ccnc2cc(Cl)ccc12 (stereo unspecified) [Chloroquine Phosphate],3.74,3.04,2.7,4.77,3.32,3.09
C[C@H](O)C(=O)Nc1c(I)c(C(=O)NC(CO)CO)c(I)c(C(=O)NC(CO)CO)c1I [Iopamidol],0.656,0.571,0.699,1.06,0.734,1.33
C[C@]12CCC3=C4CCC(=O)C=C4CC[C@H]3[C@@H]1CC[C@@]2(O)CC#N [Dienogest],1.53,0.862,1.61,1.08,1.12,1.39
CCOc1ccc2c(-c3cccc(F)c3)nn(CC(=O)N(C)c3ccc4nc(C)oc4c3)c(=O)c2c1,1.05,0.995,1.36,0.808,0.431,0.932
C[C@@H]1O[C@@H](OC[C@H]2O[C@@H](Oc3c(-c4ccc(O)c(O)c4)oc4cc(O)cc(O)c4c3=O)[C@H](O)[C@@H](O)[C@@H]2O)[C@H](O)[C@H](O)[C@H]1O [Rutin],1.11,0.756,0.783,0.933,0.632,0.909
CN[C@H](CC(C)C)C(=O)N[C@H]1C(=O)N[C@@H](CC(N)=O)C(=O)N[C@H]2C(=O)N[C@H]3C(=O)N[C@H](C(=O)N[C@H](C(=O)O)c4cc(O)cc(O)c4-c4cc3ccc4O)[C@H](O)c3ccc(c(Cl)c3)Oc3cc2cc(c3O[C@@H]2O[C@H](CO)[C@@H](O)[C@H](O)[C@H]2O[C@H]2C[C@](C)(N)[C@H](O)[C@H](C)O2)Oc2ccc(cc2Cl)[C@H]1O [Vancomycin HCl],0.545,0.761,0.862,0.465,0.611,0.795
O=c1cc(-c2ccccc2)oc2cc(O)cc(O)c12 [Chrysin],1.58,1.09,1.1,1,1.37,1.37
OC(c1cc(C(F)(F)F)nc2c(C(F)(F)F)cccc12)C1CCCCN1 (stereo unspecified) [Mefloquine HCl],2.22,2.49,1.85,2.46,4.9,2.05
OCCN(CCO)c1nc(N2CCCCC2)c2nc(N(CCO)CCO)nc(N3CCCCC3)c2n1 [Dipyridamole],1.24,0.954,1.33,0.963,0.833,0.968
C=CC(=O)Nc1cc(Nc2nccc(-c3cn(C)c4ccccc34)n2)c(OC)cc1N(C)CCN(C)C [Osimertinib mesylate],4.85,4.05,2.93,5.59,5.06,4.46
CC(C)c1nc(CN(C)C(=O)N[C@@H](CCN2CCOCC2)C(=O)N[C@H](CC[C@H](Cc2ccccc2)NC(=O)OCc2cncs2)Cc2ccccc2)cs1 [Cobicistat (GS-9350)],2.05,2.31,1.67,1.66,1.23,1.96
CCCN1C[C@H](C)[C@@H](O)[C@](C)(O)[C@@H](CC)OC(=O)[C@H](C)[C@@H](O[C@H]2C[C@@](C)(OC)[C@@H](O)[C@H](C)O2)[C@H](C)[C@@H](O[C@@H]2O[C@H](C)C[C@H](N(C)C)[C@H]2O)[C@](C)(O)C[C@H]1C [Gamithromycin],1.26,1.03,1.98,1.12,1.08,1.05
C1CNCCN1 [Piperazine],1.04,1.08,0.846,1.09,0.402,1.67
CO/N=C(\C(=O)N[C@@H]1C(=O)N2C(C(=O)[O-])=C(C[n+]3cccc4c3CCC4)CS[C@H]12)c1csc(N)n1 [Cefpirome sulfate],0.835,0.636,0.405,0.989,0.508,0.689
COc1cc2ncnc(Nc3ccc(Cl)cc3F)c2cc1OC,1.46,1.74,1.56,1.26,1.51,1.01
CC(C)CN(C[C@@H](OP(=O)(O)O)[C@H](Cc1ccccc1)NC(=O)O[C@H]1CCOC1)S(=O)(=O)c1ccc(N)cc1 [Fosamprenavir calcium salt],1.44,0.901,1.21,0.737,0.527,1.41

SMILES,Euclidean distance (786-O),Euclidean distance (A549),Euclidean distance (DU145),Euclidean distance (FB),Euclidean distance (HEPG2),Euclidean distance (OVCAR4)
CC(C)(CO)[C@@H](O)C(=O)NCCC(=O)O [D-Pantothenate Sodium],1.18,0.904,1.05,1.15,0.523,1.33
CN(C)[C@@H]1C(O)=C(C(N)=O)C(=O)[C@@]2(O)C(O)=C3C(=O)c4c(O)ccc(Cl)c4[C@@H](O)[C@H]3C[C@@H]12 [Demeclocycline HCl],0.985,0.836,0.951,1.05,0.887,1.53
CNCCCC12CCC(c3ccccc31)c1ccccc12 [Maprotiline HCl],0.958,1.1,1.11,2.09,1.53,0.98
C[C@@H](Oc1ccc2[nH]nc(/C=C/c3cnn(CCO)c3)c2c1)c1c(Cl)cncc1Cl,3.17,3.59,3.07,3.2,3.02,3.82
CC(C)C[C@H](NC(=O)[C@H](Cc1ccccc1)NC(=O)c1cnccn1)B(O)O [Bortezomib],5.28,3.87,6.56,6.53,4.55,5.51
COCCCOc1ccnc(C[S+]([O-])c2nc3ccccc3[nH]2)c1C (stereo unspecified) [Rebeprazole sodium],0.719,0.641,0.763,1.22,1.54,0.777
CCN1C(=O)NC(c2ccccc2)C1=O (stereo unspecified) [Ethotoin],0.868,0.725,0.615,0.863,0.528,1.28
COc1ccccc1S(=O)(=O)Nc1ccc2c(c1)CN(C)C(=O)N2,1.98,1.83,1.91,2.84,2.74,1.87
COC(=O)Nc1nc2cc(C(=O)c3cccs3)ccc2[nH]1 [Nocodazole],2.96,2.51,3.43,2.56,2.58,3.08
CN1[C@@H]2CC[C@H]1C[C@@H](OC(c1ccccc1)c1ccccc1)C2 [Benztropine mesylate],1.38,0.973,1.51,1.56,1.19,1.21
CC(C)=CCC/C(C)=C/CC/C(C)=C/CC/C(C)=C/CC/C(C)=C/CC/C(C)=C/CC1=C(C)C(=O)c2ccccc2C1=O [Vitamin K2],1.17,1.16,1.1,0.823,0.747,1.54
CN1CCC(=C2c3ccccc3CCc3cccnc32)CC1 [Azatadine dimaleate],1.51,1.59,0.544,1.05,0.437,1.44
O=C(O)COCCN1CCN([C@H](c2ccccc2)c2ccc(Cl)cc2)CC1 [Levocetirizine Dihydrochloride],0.875,1.39,0.783,1.09,0.867,1.4
COc1ccccc1N1CCN(CCN(C(=O)C2CCCCC2)c2ccccn2)CC1,0.724,1.67,1.84,3.28,2.11,4.14
CC1(C)O[C@@H]2C[C@H]3[C@@H]4CCC5=CC(=O)C=C[C@]5(C)[C@H]4[C@@H](O)C[C@]3(C)[C@]2(C(=O)CO)O1 [Desonide],1.09,1.9,2.27,1.55,0.639,1.61
NS(=O)(=O)c1cc2c(cc1Cl)NC(C1CC3C=CC1C3)NS2(=O)=O (stereo unspecified) [Cyclothiazide],1.37,0.917,0.711,1.07,0.641,2.44
COc1cc(OC)c(NC(=O)Nc2cc(C)on2)cc1Cl,0.922,0.813,1.16,0.91,0.834,1.52
C[C@H](CCC(=O)O)[C@H]1CC[C@H]2[C@@H]3C[C@H](O)[C@@H]4C[C@H](O)CC[C@]4(C)[C@H]3CC[C@]12C [Hyodeoxycholic acid (HDCA)],1.08,0.973,0.585,0.898,0.401,1.37
COc1ccc2[nH]c([S@@+]([O-])Cc3ncc(C)c(OC)c3C)nc2c1 [Esomeprazole Sodium],1.75,1.36,1.05,0.915,1.26,1.34
Clc1ccccc1C(c1ccccc1)(c1ccccc1)n1ccnc1 [Clotrimazole],2.01,1.31,1.38,1.42,1.76,1.64
CN1CCc2c(c3ccccc3n2Cc2ccccc2)C1 [Mebhydrolin napadisylate],1.27,1.06,0.544,1.03,1.31,1.49
CCC[C@H](N[C@H]1CCc2cc(F)cc(F)c2C1)C(=O)Nc1cn(C(C)(C)CNCC(C)(C)C)cn1,1.07,1.25,0.825,0.705,1.07,2.26
CC1CC(OC(=O)C(O)c2ccccc2)CC(C)(C)C1 (stereo unspecified) [Cyclandelate],1.19,1.12,1.02,0.843,0.782,1.02
